Data: PubChem BioAssay (NCATS)
Records with an inconclusive call do not appear. A call without a number means that no potency is given here. Activity calls are given as the source filed them. The call rests on the fitted dose curve; in most records, active means well fitted curve in the direction sought with a large enough effect; inconclusive means small, poorly fitted or top-dose-only effect, or another doubt; inactive means no such curve, though single readings can be large; an effect the other way counts as inactive or inconclusive.

What was measured:
[1] = target: Aldehyde dehydrogenase, mitochondrial (Homo sapiens) (UniProt P05091); assay: qHTS for Inhibitors of the Aldehyde Dehydrogenase Family (ALDH2) Primary screen (AID 2061308); further: nearly all actives have a fitted effect of over 55% in size
[2] = target: Retinaldehyde dehydrogenase 3 (Homo sapiens) (UniProt P47895); assay: qHTS for Inhibitors of the Aldehyde Dehydrogenase Family (ALDH1A3) Primary screen (AID 2061315)

SMILES	Potency [1]	Potency [2]
N#Cc1cccc(Nc2ncc(-c3cccc4ccccc34)o2)c1	inactive	inactive
COc1ccc(C(=O)NCC(=O)OC(C(=O)Nc2cc(C(F)(F)F)ccc2Cl)c2ccccc2)cc1OC (stereo not given)	inactive	inactive
CCCn1c(C)nc2c(NC3CCN(Cc4ccccc4)C3)nc(C)nc21 (stereo not given)	inactive	inactive
COc1cc(OC)cc(-c2ccc3c(-c4ccc(F)cc4)[nH]nc3n2)c1	inactive	inactive
COc1cccc(C2c3c(ncn(-c4ccccc4SC)c3=N)Oc3ccc4ccccc4c32)c1 (stereo not given)	inactive	inactive
Cc1cc(N[S+](=O)([O-])c2ccc(NC(=O)Cc3ccc(F)c(F)c3)cc2)no1	inactive	inactive
Cc1ccc(-c2ccc(=O)n(CC(=O)NCCc3cnc[nH]3)n2)cc1	inactive	inactive
Fc1ccc(Nc2nc(-c3ccnc(N4CCCCC4)c3)nc3ccccc23)cc1F	inactive	inactive
CCC(Nc1ncnc2ccc(-c3c(C)noc3C)cc12)c1ccccc1 (stereo not given)	inactive	inactive
COc1ccc(C2c3c(nc(Cc4ccccc4)[nH]c3=O)Oc3ccc4ccccc4c32)cc1OC (stereo not given)	inactive	inactive
CC1CC1C(=O)Nc1ccc([S+](=O)([O-])Nc2nccs2)cc1 (stereo not given)	inactive	inactive
CC(=O)NC(c1cc(F)c2cccnc2c1O)C1CC1 (stereo not given)	inactive	inactive
COc1ccc(-c2ccc3ncnc(NCc4nc(C)cs4)c3c2)cc1OC	inactive	inactive
O=C(Nc1ccc([S+](=O)([O-])Nc2nccs2)cc1)c1ncn[nH]1	inactive	inactive
Cc1cc(-c2nnc3n2CCCCC3)c(C)n1-c1ccc(C(F)(F)F)cc1	inactive	inactive
